We go through 115 compounds from PubChem BioAssay AID1637 (Sanford-Burnham Center for Chemical Genomics, 2009).

The structures appear in SMILES notation. The campaign covered roughly 3,700 compounds. Fewer than 10 were called active. These entries were drawn from the full list. Values without a mark were called inactive. The rule behind the calls is not given here. Where only a bound is given, the exact number is not on record here.

The nature of the assay: NMR binding screen, influenza A RNA promoter, Kd (AID 1637). The note with it: NMR binding to influenza A RNA promoter.
By Kd is commonly meant a measure of binding affinity in units of concentration. Consider `CCCC(=O)N1CCSCC1`, for which the Kd is more than 4 mM.
Turning to `Cc1csc(SCC(=O)N2CCCC2)n1`, the Kd is more than 4 mM.
Turning to `COc1nc(N2CCOCC2)nc(N)c1[N+](=O)[O-]`, the Kd was more than 4 mM.
In the case of `O=c1[nH]cc(NCc2ccco2)c(=O)[nH]1`, the Kd is more than 4 mM.
For the compound `OCc1cccc2c1OCCO2`, the Kd is more than 4 mM.
With `C=CCCCCCCCCCCCC(O)CC(O)CO` (stereo not given) (tested in a mixture with another compound), the Kd is more than 4 mM.
Under `CCOC(=O)CNc1ncnc2c1nnn2CC` stands more than 4 mM.
`NC(C(=O)O)C(O)c1ccccc1` (stereo not given): the Kd was more than 4 mM.
On to `CCCN1CCC(N2CCC(O)CC2)CC1`, for which the Kd is more than 4 mM.
With `NC(=O)CSc1ccc2nnc(-c3ccccc3)n2n1`, the Kd is more than 4 mM.
Consider `O=C(NCc1cccc(Cl)c1)c1cnccn1`, for which the Kd is more than 4 mM.
Under `O=C(NCc1cccs1)c1ccc2c(c1)OCCO2` stands more than 4 mM; under `CCSc1nc(N)c(NC(=O)c2ccco2)c(=O)[nH]1`, more than 4 mM; under `Cc1cc(=O)n2ncn(Cc3ccccc3)c2n1`, more than 4 mM.
For `Cc1[nH]c2ccccc2c1C(=O)CSc1ncn[nH]1`, the Kd is more than 4 mM.
Turning to `[O-][n+]1onc2c1CCc1c-2nc(-c2ccccc2)n1O`, the Kd was more than 4 mM.
As for `C(=N\c1nccs1)/c1cccnc1`, the Kd is more than 4 mM.
For `NC(=O)NC1C=CS(=O)(=O)C1` (stereo not given), the Kd was more than 4 mM.
For the compound `Nc1ncnc(Nc2ccccc2C(F)(F)F)n1`, the Kd is more than 4 mM.
Under `Cn1nc(C(=O)N2CCCC2)c2ccccc2c1=O` stands more than 4 mM; under `Nc1nc(-c2ccc(O)cc2)cs1`, more than 4 mM.
As for `CC(=O)NC(NC(C)=O)c1ccccc1`, the Kd was more than 4 mM.
The figure for `Cc1nnsc1C(=O)O` is more than 4 mM; for `CCC1(CC)C(=O)N=C(N)NC1=O` it is more than 4 mM.
Under `COCCn1c(C)cc(O)cc1=O` stands more than 4 mM; under `OC12C=CC(CC1)CC2`, more than 4 mM; under `Cc1oc(-c2ccccc2)cc1C(=O)O`, more than 4 mM.
As to `CN1C(=O)/C(=C/c2ccc(O)cc2O)SC1=S`, the Kd was more than 4 mM.
For the compound `O=C(O)CSCc1ccc(Cl)cc1`, the Kd is more than 4 mM.
`COc1cc(C)c(S(=O)(=O)N2CCN(C)CC2)cc1C`: the Kd is more than 4 mM.
For `C=C1CCC2[C@](C)(CO)[C@H](O)CC[C@@]2(C)[C@@H]1C/C=C1/C(=O)OC[C@H]1O` (stereo not given in full), the Kd was more than 4 mM.
As to `CC1(c2ccncc2)NC(=O)NC1=O` (stereo not given), the Kd was more than 4 mM.
The figure for `O=S(=O)(O)c1cc[n+]([O-])cc1` is more than 4 mM; for `O=C(O)CCCNC(=O)c1ccccc1C(=O)O` it is more than 4 mM; for `NC(=O)C1CCN(C(=O)c2ccccc2F)CC1` it is more than 4 mM.
In the case of `Cc1occc1C(=O)NCc1ccccn1`, the Kd is more than 4 mM.
As to `c1cnc(N2CCNCC2)nc1`, the Kd was more than 4 mM.
For `O=C(CC1SC(=O)NC1=O)Nc1nccs1` (stereo not given), the Kd was more than 4 mM.
With `CSc1ncc(C(=O)O)n1Cc1ccccc1`, the Kd is more than 4 mM.
For `O=C(O)c1cccc2c1OCCCO2`, the Kd was more than 4 mM.
Regarding `COc1ccc(/C=C2/NC(=S)NC2=O)cc1`, the Kd was more than 4 mM.
Consider `CCn1nnc(NC(=O)c2ccccc2Br)n1`, for which the Kd was more than 4 mM.
Take `Cc1cccc(N2C(=O)CC(=O)NC2=O)c1`: the Kd is more than 4 mM.
Turning to `O=C(NCc1ccc2c(c1)OCO2)c1cccs1`, the Kd is more than 4 mM.
`S=c1[nH]nc(-c2cccnc2)n1Cc1ccccc1`: the Kd was more than 4 mM.
On to `CC(=O)c1cccc(N=C2NC(=O)CS2)c1`, for which the Kd was more than 4 mM.
Consider `Cn1c(O)c(/C=C2\C=CC=N2)c(=O)[nH]c1=O`, for which the Kd is more than 4 mM.
Take `COc1cccc(/C=C/C(=O)O)c1C(C)C`: the Kd was more than 4 mM.
On to `CC(C)C(C)/C=C/C(C)[C@H]1CCC2C3=CCC4CC(=O)CC[C@]4(C)C3CC[C@@]21C` (stereo not given in full), for which the Kd is more than 4 mM.
For `Cc1c(/C=N\n2cnnc2)c2ccccc2n1C`, the Kd is more than 4 mM.
For `CCc1cc2c(SCC(=O)O)ncnc2s1`, the Kd is more than 4 mM.
For `NC(=O)C1CCN(C(=O)c2ccccc2)CC1`, the Kd was more than 4 mM.
`O=C(O)c1ccc2snnc2c1`: the Kd is more than 4 mM.
As to `Cc1nc2[nH]onc2c2nccc(=O)c12`, the Kd is more than 4 mM.
The figure for `Cn1ccnc1C(O)c1ccccc1` (stereo not given) is more than 4 mM; for `NC(=O)Cn1nnc(-c2ccc(C(F)(F)F)cc2)n1` it is more than 4 mM.
`Cc1cc(CN2C(=O)c3ccccc3C2=O)on1`: the Kd is more than 4 mM.
On to `NC1=NC(=O)/C(=C/c2ccccc2[N+](=O)[O-])S1`, for which the Kd is more than 4 mM.
Consider `Nc1nonc1-c1nc2ccccc2[nH]1`, for which the Kd is more than 4 mM.
Under `Nc1ccc(-n2cccn2)cc1` stands more than 4 mM; under `Nc1ncnc(NCc2cccnc2)c1[N+](=O)[O-]`, more than 4 mM.
`Cc1c(O)c(O)cc2c1CC=C1[C@@]2(C)CC[C@@]2(C)C3C[C@](C)(C(=O)O)CC[C@]3(C)CC[C@]12C` (stereo not given in full): the Kd was more than 4 mM.
Under `O=C1CNc2cc(C(=O)O)ccc2N1` stands more than 4 mM; under `COc1ccc(-c2coc3c(OC)c(OC)cc(OC)c3c2=O)cc1`, more than 4 mM; under `CS(=O)(=O)c1ccccc1C(=O)Nc1nccs1`, more than 4 mM.
Take `O=P(c1ccccc1)(c1ccccc1)C1CCOCC1`: the Kd is more than 4 mM.
The figure for `CN(C)S(=O)(=O)NCc1ccc2c(c1)OCO2` is more than 4 mM; for `CSc1nc(=O)[nH]c2c1CCC2` it is more than 4 mM.
`CC1(C)CC2(C)N(N)C(=O)CN2C(=S)N1` (stereo not given): the Kd was more than 4 mM.
Consider `Cn1c(=O)n(C)c2cc(C(N)=O)ccc21`, for which the Kd was more than 4 mM.
For the compound `O=C(CNC(=O)c1ccc(F)cc1)NC1=NCCS1`, the Kd was more than 4 mM.
In the case of `NC1CS(=O)(=O)CC1O` (stereo not given), the Kd was more than 4 mM.
Regarding `COc1cc(/C=C2/NC(=S)NC2=O)cc(Cl)c1O`, the Kd is more than 4 mM.
Consider `CCc1noc(C)c1C(=O)N1CCCC1`, for which the Kd was more than 4 mM.
In the case of `COC(=O)c1ccc2nc[nH]c2c1`, the Kd was more than 4 mM.
Under `CCN1CC2(C)CC[C@H](OC)[C@]34C2[C@H](O)C2(OCO[C@@]25C[C@H](OC)[C@H]2C[C@]3(O)C5[C@H]2O)C14` stands more than 4 mM.
For `COc1cc(OC)c2c(=O)c(OC)c(-c3ccc(OC)c(OC)c3)oc2c1`, the Kd was more than 4 mM.
Turning to `CS(=O)(=O)NC1CCN(Cc2ccccc2)CC1`, the Kd was more than 4 mM.
Take `COC(=O)c1nc(-c2ccccc2)oc1N(C)C`: the Kd was more than 4 mM.
For `CC1=NN2C(=N)/C(=C\c3cccs3)C(=O)N=C2S1`, the Kd is more than 4 mM.
For the compound `CNS(=O)(=O)c1cccs1`, the Kd was more than 4 mM.
Under `O=S1(=O)CCC2CC=CCC21` (stereo not given) stands more than 4 mM; under `Cn1nnc2cc(C(=O)Nc3cccnc3)ccc21`, more than 4 mM; under `O=c1[nH]c(O)c(C=NCc2cccs2)c(=O)[nH]1`, more than 4 mM.
In the case of `O=C(NN1CCOCC1)c1ccccc1F`, the Kd was more than 4 mM.
For `Cc1cc(C(=O)NCc2cccnc2)no1`, the Kd is more than 4 mM.
As for `Cc1ccccc1NC(=O)CC1NCCNC1=O` (stereo not given), the Kd was more than 4 mM.
`Cc1cc(C)n(S(=O)(=O)c2cc(C)c(C)cc2C)n1`: the Kd is more than 4 mM.
`O=C(Nc1cccc2cccnc12)c1cccnc1`: the Kd was more than 4 mM.
Consider `NC(=S)CN1CCCC1=O`, for which the Kd is more than 4 mM.
As to `CN1CCC(N2CCOCC2)CC1`, the Kd was more than 4 mM.
As to `c1ccc(CCN2CCN(CCc3ccccn3)CC2)nc1`, the Kd was more than 4 mM.
On to `Cc1cc(N2C(=O)CCC2=O)n(-c2ccccc2)n1`, for which the Kd was more than 4 mM.
In the case of `Nc1ccc2nsnc2c1`, the Kd is more than 4 mM.
For the compound `O=C(NC1=NCCS1)c1cccc(F)c1`, the Kd was more than 4 mM.
The figure for `Cc1nc(NC2=NCCC(=O)N2)nc2ccccc12` is more than 4 mM; for `NCc1c[nH]c2ccccc12` it is more than 4 mM; for `Cn1cnc2cc(NC(=O)c3ccco3)ccc21` it is more than 4 mM.
Under `CC(C)=NNC(=O)C(=O)NC(C)(C)C` stands more than 4 mM; under `CCN1CCC(=NO)CC1`, more than 4 mM.
For the compound `Cc1cc(C)n(CCCC(=O)O)n1`, the Kd was more than 4 mM.
The figure for `NS(=O)(=O)c1ccc(NC(=O)C2CC2)cc1` is more than 4 mM; for `Cc1ccc(S(=O)(=O)CC(=O)N(C)C)cc1` it is more than 4 mM; for `O=C(O)c1coc2c1C(=O)CCC2` it is more than 4 mM.
The figure for `Oc1ccc(C2SCCS2)cc1` is more than 4 mM; for `COc1c(O)cc2c(c1O)[C@H]1O[C@H](CO)[C@@H](O)[C@H](O)[C@@H]1OC2=O` it is more than 4 mM; for `Cc1cc(=O)oc2cc3c(cc12)OCCO3` it is more than 4 mM.
On to `O=S1(=O)NC(=NCc2ccco2)c2ccccc21`, for which the Kd is more than 4 mM.
On to `CC(C)=NNC(=O)C(=O)Nc1ccc(F)cc1`, for which the Kd is more than 4 mM.
Take `NS(=O)(=O)c1ccc(NC(=O)C(F)(F)F)cc1`: the Kd was more than 4 mM.
Under `Cc1cccc(CSc2nncc(=O)[nH]2)c1` stands more than 4 mM; under `COc1ccc(NC2=NCC(C)S2)cc1` (stereo not given), more than 4 mM; under `COc1ccc2c(c1)c1n[nH]c(=S)nc1n2C`, more than 4 mM.
In the case of `O=C1CSC(=O)N1CN1CCCC1`, the Kd was more than 4 mM.
For `CNC(=O)c1cc(C)c(-c2ccccc2)s1`, the Kd was more than 4 mM.
